Test results published in PubChem BioAssay (Tox21).
“And” between values parts separate entries of the source, which are not always exact repeats. Identical values can stand only once. Inconclusive results are not listed. Where a call stands in place of a potency, no number is given. A number with no mark means an inactive call. The source made the active and inactive calls. The call rests on the fitted dose curve; in most records, active means well fitted cell-killing curve with a large enough effect in the repeat runs; inconclusive means weak or mixed curves, or effect the other way; inactive means no such curve, though single readings can be large or run the other way.

Assay: qHTS assay to identify small molecule antagonists of the thyroid receptor (TR) signaling pathway - cell viability counter screen (AID 743064); further: nearly all actives have a fitted effect of over 50% in size
Settings: GH3.TRE-Luc viability, CellTiter-Fluor, 24 h; series mostly up to 70.3 µM
Text: National Center for Advancing Translational Sciences [NCATS]
NIH Chemical Genomics Center [NCGC]
U.S. Environmental Protection Agency [EPA]
National Institutes of Environmental Health Sciences [NIEHS]
National Toxicology Program [NTP]
U.S. Food and Drug Administration [FDA]
Thyroid receptor (TR), a nuclear hormone receptor, plays an important role in development, proliferation, differentiation, metabolism, brain function, and cardiovascular system. […] To profile the Tox21 10K compound library in TR signaling, a cell-based GH3-TRE-Luc assay (GH3.TRE-Luc cell line, developed by the laboratory of Dr. Albertinka J. Murk, Wageningen University) was used to measure the inhibition of TR. GH3 (rat pituitary tumor) cells stably expressing a TR activity sensor consisting of two TR response elements and a luciferase reporter gene. The cytotoxicity of the Tox21 compound library against the GH3.TRE-Luc cell line was tested in parallel by measuring the cell viability using CellTiter-Fluor assay (Promega, Madison, WI) in the same wells.
Tox21 Assay Protocol Summary:
GH3.TRE-Luc cells were dispensed at 1500 cells/4 uL/well into 1536-well white solid bottom plates using a Multidrop Combi dispenser (Thermo Fisher Scientific Inc., Waltham, MA). After the assay plates were incubated at 37 C for 4 hours, 23 nL of library compound or DMSO controls was transferred to the assay plates by a pintool station (Kalypsys, San Diego, CA), followed by addition of 1 ul of T3 (1 nM, final concentration in the wells) to stimulate TR transactivation. The assay plates were incubated at 37 C for 23.5 h, and then 1 uL of CellTiter-Fluor reagent (Promega, Madision, WI) of measuring cytotoxicity was added to each well using a Bioraptr Flying Reagent Dispenser (FRD) workstation (Beckman Coulter, Indianapolis, IN, USA). The plates were incubated at 37C and 5% CO2 for additional 30 min, and fluorescence intensity was measured by a ViewLux plate reader (PerkinElmer, Shelton, CT).
Potency means the concentration at half of the fitted maximal effect.

Structure (SMILES)	Potency	activity change, negative = cytotoxic
CCOC(=O)CCN(SN(C)C(=O)Oc1cccc2c1OC(C)(C)C2)C(C)C	inactive	
Clc1c(Cl)c(Cl)c(Cl)c(Cl)c1Cl		-0.947% [at 8.44 µM]
Oc1cc(Cl)cc(Cl)c1	inactive	
O=[N+]([O-])c1cccc2cccc([N+](=O)[O-])c12	inactive	
COc1c2c(cc3c1OCO3)CCN(C)C2	inactive	
O=C(Nc1ccc(F)cc1F)c1cccnc1Oc1cccc(C(F)(F)F)c1	inactive	
CCC1COC(Cn2cncn2)(c2ccc(Cl)cc2Cl)O1 (stereo not given)	inactive	
CSC(=O)c1c(C(F)F)nc(C(F)(F)F)c(C(=O)SC)c1CC(C)C	54.2 µM (active)	
CCCCn1cc[n+](C)c1 (tested in a mixture with another compound)	inactive	
CC(C)C(Nc1ccc(C(F)(F)F)cc1Cl)C(=O)OC(C#N)c1cccc(Oc2ccccc2)c1 (stereo not given)	inactive	
COP(=S)(OC)Oc1ccc([N+](=O)[O-])c(C)c1	inactive	
Cc1cccc(Cc2cnc[nH]2)c1C	inactive	
CC(Cc1ccc2c(c1)OCO2)NO (stereo not given)	inactive	
[C-]1=CC=CC1.[Cl][Zr+2][Cl].c1cc[cH-]c1	inactive	
CC1=C2C[C@H]3[C@@H](CC=C4C[C@@H](O)CC[C@@]43C)[C@@H]2CC[C@]12O[C@@H]1C[C@H](C)CN[C@H]1[C@H]2C	inactive	
O=S(=O)(NS(=O)(=O)C(F)(F)F)C(F)(F)F	inactive	
ClCBr	inactive	
CCCCN(CCCC)C(=S)S	inactive	
CCCCON=O	inactive	
[Cl][Hg][c]1ccccc1	0.243 µM (active)	

Structure (SMILES)	Potency	activity change, negative = cytotoxic
CCC(C)Br (stereo not given)	inactive	
ClSC(Cl)(Cl)Cl	inactive	
COc1cnc(OC)n2nc(NS(=O)(=O)c3c(OCC(F)F)cccc3C(F)(F)F)nc12	inactive	
COC(=O)c1ccccc1S(=O)(=O)NC(=O)Nc1nc(C)nc(OC)n1	inactive	
C=C(C)C(=O)[O][Sn]([CH2]CCC)([CH2]CCC)[CH2]CCC	0.433 µM (active)	
C1=CCC=C1	inactive	
Fc1ccc(C(OCCN2CCN(CCCc3ccccc3)CC2)c2ccc(F)cc2)cc1	9.44 µM (active)	
CCCCCCCCCCCCCCn1cc[n+](C)c1	2.74 µM (active) and 15.2 µM (active)	
CC(C)(C)c1ccc(OP(=O)(Oc2ccccc2)Oc2ccccc2)cc1	27.5 µM (active)	
CCNS(=O)(=O)C(F)(F)C(F)(F)C(F)(F)C(F)(F)C(F)(F)C(F)(F)C(F)(F)C(F)(F)F	inactive	
[O-][Cl+3]([O-])([O-])O	inactive	
CCCCN(CCCC)C(=S)[S-].CCCCN(CCCC)C(=S)[S-].[Ni+2]	inactive	
BrCCCBr	inactive	
N#Cc1c[nH]cc1-c1cccc2c1OC(F)(F)O2	27.3 µM (active)	
CCC[CH2][Sn]([CH2]CCC)([CH2]CCC)[O][Sn]([CH2]CCC)([CH2]CCC)[CH2]CCC		15.8% [at 8.44 µM]
C=Cc1cccc(CCl)c1	inactive	
CCCCCON=O	inactive	
COc1ccc2c(c1OC)C(=O)O[C@@H]2[C@H]1c2cc3c(cc2CCN1C)OCO3	6.79 µM (active)	
CC(C)NCC(O)c1ccccc1Cl (stereo not given)	inactive	
C[N+]1(C)[C@@H]2CC[C@H]1CC(OC(=O)C(CO)c1ccccc1)C2 (stereo not given in full)	inactive	
